From PubChem BioAssay
Sampled rows, rich in hits. Any-hit rate of the full collection: about 2.9%.
ALOX12 inh: Primary qHTS assay for inhibitors of human arachidonate 12S-lipoxygenase (ALOX12): Round 2; Polyunsaturated fatty acid lipoxygenase ALOX12 (Homo sapiens), P18054; purified 12hLO, xylenol orange hydroperoxide absorbance; Potency, µM (highest dose often 108 µM), inactives show at the highest dose activity change, negative = inhibition, most hits filed as inhibitors; 580,000 compounds, 1.1% hits; note: potency is the fitted concentration of half-maximal effect; % is set by controls: 0 for no effect and ±100 for the full control effect
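Hydroperoxide product was detected by ferrous iron/xylenol orange as the 573 to 405 nm absorbance ratio. Arachidonic acid at 40 uM (final) was turned over for 30 min at room temperature by 150 nM human 12hLO, pH 7.0 Hepes buffer, after 15 min compound preincubation.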
Pol iota inh: qHTS for Inhibitors of Polymerase Iota | DNA polymerase iota (Homo sapiens), Q9UNA4 | Pol iota fluorescent replication assay, 10 min | Potency, µM (series often up to 115 µM), for the others: at the highest dose activity, negative = inhibition, actives largely listed as inhibitors | 390,000 compounds, 1% hits | AID 588590, 2011; note: potency is the fitted concentration of half-maximal effect
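Fluorescent replication assay read twice, at 0 min and 10 min after adding 50 nM (final) substrate. Enzyme (10 nM) and compounds were first incubated 15 min at room temperature; enzyme-free buffer wells were negative controls.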
PI5P4K alpha inh: qHTS for Inhibitors of phosphatidylinositol 5-phosphate 4-kinase (PI5P4K); Phosphatidylinositol 5-phosphate 4-kinase type-2 alpha (Homo sapiens), P48426; PI5P4Kalpha enzyme, ADP-Glo luminescence, 60 min; hits give low values; max response, %; 330,000 compounds, 1.2% hits; AID 652105, 2013; active = max response of -50% or lower; inconclusive = between -30% and -50%; inactive = -30% or higher; note: value at the top dose of about 77 µM; % is set by controls: 0 for no effect and ±100 for the full control effect
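ADP-Glo luminescence end-point after a 60 min room-temperature kinase reaction. PI5P4Kalpha and substrate in HEPES pH 7.4 buffer with EGTA, 0.1% CHAPS and 5% DMSO; ATP at 5 microM final.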
POLK inh: qHTS for Inhibitors of Polymerase Kappa; DNA polymerase kappa (Homo sapiens), Q9UBT6; purified Pol kappa, fluorescent DNA synthesis assay, 10 min; Potency, µM (series often up to 107 µM), inactives show top-dose activity, negative = inhibition, usual class: inhibitors; 400,000 compounds, 0.53% hits; note: potency is the fitted concentration of half-maximal effect; % is set by controls: 0 for no effect and ±100 for the full control effect
Target sequence (Q9UBT6 whole entry, looked up): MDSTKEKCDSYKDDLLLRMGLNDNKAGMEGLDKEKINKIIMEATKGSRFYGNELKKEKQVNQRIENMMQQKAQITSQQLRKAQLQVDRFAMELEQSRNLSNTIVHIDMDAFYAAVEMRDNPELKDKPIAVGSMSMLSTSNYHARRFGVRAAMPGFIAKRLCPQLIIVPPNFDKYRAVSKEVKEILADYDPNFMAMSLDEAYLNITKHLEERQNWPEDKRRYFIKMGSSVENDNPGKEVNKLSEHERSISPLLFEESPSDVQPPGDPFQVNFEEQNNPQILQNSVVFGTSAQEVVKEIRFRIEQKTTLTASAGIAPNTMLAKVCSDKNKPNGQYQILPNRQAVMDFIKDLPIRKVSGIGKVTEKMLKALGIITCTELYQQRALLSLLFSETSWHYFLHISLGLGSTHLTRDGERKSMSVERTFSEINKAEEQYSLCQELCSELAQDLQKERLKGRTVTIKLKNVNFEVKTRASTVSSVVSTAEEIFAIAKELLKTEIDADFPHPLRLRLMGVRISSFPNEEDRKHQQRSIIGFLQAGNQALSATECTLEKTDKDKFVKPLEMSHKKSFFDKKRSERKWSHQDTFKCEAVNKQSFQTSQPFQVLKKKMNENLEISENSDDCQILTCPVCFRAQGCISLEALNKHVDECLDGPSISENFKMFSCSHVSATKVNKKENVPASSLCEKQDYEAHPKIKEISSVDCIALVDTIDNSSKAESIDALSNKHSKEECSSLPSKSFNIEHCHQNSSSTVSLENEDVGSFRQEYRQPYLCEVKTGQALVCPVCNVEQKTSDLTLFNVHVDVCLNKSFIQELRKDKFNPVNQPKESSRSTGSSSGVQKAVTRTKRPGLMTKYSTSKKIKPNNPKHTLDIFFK
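10 nM Pol kappa was preincubated with compounds for 15 min at room temperature. Reaction started with 50 nM (final) substrate. Fluorescence read kinetically at 0 and 10 min.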
POLH inh: qHTS for Inhibitors of Polymerase Eta; DNA polymerase eta (Homo sapiens), Q9Y253; recombinant Pol eta, fluorescent DNA replication assay; Potency, µM (series often up to 114 µM), for inactives: at the highest dose activity change, negative = inhibition, hits mostly inhibitors; 390,000 compounds, 1.2% hits; AID 588591, 2011; note: potency is the fitted concentration of half-maximal effect; % is set by controls: 0 for no effect and ±100 for the full control effect
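Fluorescent replication assay: 50 nM final substrate added after a 15 min room-temperature compound preincubation with 10 nM enzyme. Signal taken at 0 min and again at 10 min.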
Pol beta inh: qHTS Assay for Inhibitors of DNA Polymerase Beta; Pol beta primer extension/strand displacement, fluorescence kinetic; Potency, µM (top dose mostly 114 µM), inactives show top-dose activity change, negative = inhibition, actives largely listed as inhibitors; AID 485314, 2010; 340,000 compounds, 1.3% hits; P06746; note: potency is the fitted concentration of half-maximal effect; % is set by controls: 0 for no effect and ±100 for the full control effect
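10 nM enzyme + cpd, 15 min RT; start with substrate 50 nM final; read 0 min and after 10 min RT. Corrected, normalized data; 4-parameter Hill curve fit.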
The depositor's hits bear a star; ? = inconclusive; / = no result given; ! = a repeat was not active; [ ] = dose if it differs, or a comment. Unless noted, calls come from the whole dose curve; as a rule, active = well fitted inhibition curve with a large enough effect; inconclusive = small, poorly fitted or top-dose-only effect, or another doubt; inactive = no such curve, though single readings can be large or run the other way.

SMILES	ALOX12 inh	Pol iota inh	PI5P4K alpha inh	POLK inh	POLH inh	Pol beta inh
CC1Oc2ccc(NC(=O)c3c(F)cccc3F)cc2CN(Cc2ccc(Cl)cc2)C1=O (centres undefined)	11%	/	/	/	/	/
COc1ccc2c(C(F)(F)F)cc(SCC(=O)N3CCCC3)nc2c1	20%	/	/	/	/	/
Cc1ccc(/C=C2/C(=O)ON=C2c2ccccc2)o1	10µM*	4µM*	?	22µM*	35µM*	-7%
O=C(c1cc(O)c(O)c([N+](=O)[O-])c1)c1ccccc1F	?	?	-66*	?	?	17%[57.1 µM]
Cc1ccc(-n2nc(C)c3c2OC(N)=C(C#N)C3c2ccoc2)cc1 (centres undefined)	?	20µM*	-13	-17%	-1%	28µM*
CCN(CC(=O)NC(C)(C)C)C(=O)c1cc(C(C)C)nc2ccccc12	-5%	/	/	/	/	/
C[S+](=O)([O-])N1CC2(CCN(Cc3cccc(C(N)=O)c3)C2)Cc2ccccc21 (centres undefined)	7%[6.33 µM]	/	/	/	/	/
COCCNC(=O)c1cc2cc(S(=O)(=O)N3CCCCC3)ccc2n1C	6%	/	/	/	/	/
COc1ccc(C2/C(=C(/O)c3ccc(C)cc3)C(=O)C(=O)N2c2ccccn2)cc1 (centres undefined)	?	107%	3	-13%	-9%	18%
CCc1nnc(NC(=O)C2Cc3ccccc3CN2S(=O)(=O)c2cccs2)s1 (centres undefined)	0%	?	?	?	?	-14%
COc1ccccc1N(CCC#N)C(=O)CSc1ncnc2sc3c(c12)CCC3	-13%	/	/	/	/	/
CCOC(=O)c1cc2c(=O)n3ccccc3nc2n(Cc2ccco2)c1=NC(=O)c1ccc(Br)cc1	?	45µM*	/	?	-9%	-3%
COc1ccc(C(=O)COC(=O)C2CC3CCCC(C2)C3=O)cc1Br (centres undefined)	8%	22%	6	1%	-11%	/
Oc1cc(CNC2CCCCC2)c(O)cc1CNC1CCCCC1	?	?	-53*	79µM*	?	/
COC(=O)c1ccccc1NCC(=O)NC(=O)NC(C)C	-39%	/	/	/	/	/
COc1ccc(-c2nc3ccc(N4CCCC4)cc3c(=O)[nH]2)cc1OC	0%	?	9	-3%	?	40µM*
C[C@H](NC(=O)c1[nH]cnc1C(=O)Nc1ccc(Cl)cc1)c1ccccc1	45µM*	0%	16	0%	-6%	/
CC(=O)Nc1cc(-c2ccccc2N(C)C)cn2c(-c3cccc(C(F)(F)F)c3)cnc12	8.9µM*	/	8	/	/	/
Cc1nn(-c2ccccc2)c(Cl)c1/C=C1\SC(=S)N(CCCCCC(=O)O)C1=O	-24%	-18%	2	-7%	25µM*	27%
CCNC(=O)c1coc(COc2ccc3c(c2)C(c2cccc(F)c2)N(C(=O)C(C)C)CC3)n1 (centres undefined)	7%	/	/	/	/	/
C=CCc1cc(OC)ccc1OCC(O)CN1CCN(c2ccc(OC)cc2)CC1 (centres undefined)	35µM*!	?	1	-9%	-11%	?
COc1ccc(-n2c(SC)nc(O)c(Cc3ccccc3)c2=O)cc1	-23%	-3%	/	-2%	3%	30%
COc1ccc(Cl)c(Cn2c(NCc3ccco3)nc3c2c(=O)n(C)c(=O)n3C)c1	-8%	?	?	?	?	14µM*
O=C(/C=C/c1ccc(F)cc1)c1cccc(O)c1	-79%	/	/	/	/	/
CC(C)Cn1c(SCC(=O)Nc2ccc3c(c2)OCO3)nc2cc(Cl)ccc2c1=O	3%	/	/	/	/	/
COc1ccc(NC(=O)C2(N(C)C(=O)Cc3nc(N)n[nH]3)CCCCC2)cc1	15%	/	/	/	/	/
